Molecules are shown by their SMILES. Values joined by “and” are separate entries in the source; they are usually repeats but may differ in a detail not shown here. Equal values may be shown once. Active and inactive are the calls of the source.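 Rule for the calls, unless noted: active = compounds whose cell count with miR-34 switched on is under 0.7 times the count with it off; inactive = the rest.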

Assay [1] can be described thus: Wnt pathway potentiators raising nuclear beta-catenin – imaging, WNT3A-conditioned medium, mouse C2C12, NPC library, primary screen (AID 1117326; in the data active = nuclear beta-catenin stimulation mostly above about 4.2%, no sharp cut-off; inactive = mostly below about 10%). The conditions noted are these: stronger effect = higher value.
Assay [2] in a line: stimulators of insulin release from INS-1E, primary screen, cell-based, 5 mM glucose, NPC library (AID 1117329;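 active = compound raises insulin release from rat beta cells at 5 mM glucose, no numeric limit stated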). To be noted: rat INS-1E insulin secretion, at 10 µM, stronger effect = higher value.
Assay [3] in a line: growth inhibition of GSK3B-pretreated HCT116 cells – cell-based, CellTiter-Glo, 0.2 to 20 µM (AID 1117336;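 active = compounds lowering colon cancer cell viability after pretreatment blocking the GSK3B kinase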). The conditions noted are these: HCT116 viability after GSK3B inhibitor, at 20 µM, stronger effect = higher value. (In general: In ATP-based viability assays light output follows the ATP content of the culture.)
A short description of assay [4]: inhibition of endothelial tube formation, primary screen, imaging, VEGF stimulated, CD31 staining, tube area, NPC library (AID 1117340;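 active = compound that reduces growth-factor-driven endothelial tube area in a mixed cell culture, no cutoff stated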). To be noted: VEGF-stimulated ADSC/ECFC co-culture, at 10 µM, stronger effect = higher value.
The nature of assay [5]: GLP1 release stimulators, primary, NCI-H716, NPC library (AID 1117341;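 active = compound raises GLP1 secretion from the human gut endocrine cells, with no numeric limit stated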). The conditions noted are these: NCI-H716 cells, at 10 µM, stronger effect = higher value.
Assay [6] can be described thus: HCT116 colon cancer cell growth inhibition, primary screen, CellTiter-Glo luminescence, NPC library (AID 1117342;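 active = compounds that lower survival of HCT116 colon cancer cells in the luminescence readout, no numeric limit stated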). To be noted: at 20 µM (top of the series).
Assay [7] in a line: reduced SW480 viability measured with CellTiter-Glo, NPC library, primary (AID 1117343;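 active = compounds that lower viability of the colon cancer cells in the luminescence readout, with no numeric limit stated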). To be noted: CellTiter-Glo luminescence; at 20 µM (top of the series).
The nature of assay [8]: NPC library primary testing for decreased DLD-1 cell viability via CellTiter-Glo (AID 1117346;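 active = compounds that lower survival of DLD-1 colon cancer cells in the luminescence readout, no cutoff given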). The conditions noted are these: DLD-1 viability, CellTiter-Glo luminescence; at 20 µM (top of the series).
The nature of assay [9]: viability loss with induced miR-34 in A549 – imaging, A549 dox-inducible miR-34, nuclei and caspase counts, primary screen (AID 1347080). To be noted: A549 miR-34 inducible, Hoechst nuclei count, 48 h.
Assay [10] in a line: galactose survival enhancers in mitochondrial complex I cybrids – cell-based, galactose medium, ATP luminescence, primary screen (AID 1645843;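 active = z-score of at least 1.8 in each of two replicates, scored against plate mean and spread of sample wells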;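 note: positive z means more ATP and so rescue of galactose-driven cybrid death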). The conditions noted are these: complex I mutant cybrid cells, 72 h, stronger effect = higher value.
The nature of assay [11]: P. berghei load reduction in hepatocytes – cell-based, HepG2, luciferase luminescence, HepG2 viability, primary screen (AID 624349; in the data active = parasite load remaining mostly below about 12%, no sharp cut-off; inactive = mostly above about 10%;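 note: 100% = mean of DMSO negative control wells on the same plate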). To be noted: P. berghei liver stage in HepG2, luciferase luminescence, concentration not given here; parasite load remaining: stronger effect = lower value; viability: measured here: HepG2 viability without parasites.
The nature of assay [12]: MELAS cybrid and Rieske KO viability enhancers – cell-based, MELAS cybrids, Rieske KO mouse fibroblasts, CellTiter-Glo, primary screen (AID 1508586;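 active = mean z-score across replicates of 1.96 or higher in either the MELAS or the Rieske mutant cell line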;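 note: z relative to plate mean and SD of compound and empty wells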). The conditions noted are these: low glucose.
Assay [13] relates to Aerobactin synthetase IucA (Klebsiella pneumoniae, hypervirulent). Description: biochemical IucA inhibition screen of LOPAC library by absorbance (AID 1346212; call rule not given here;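 note: 100% = no compound wells and 0% = no enzyme wells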). The conditions noted are these: IucA enzyme assay, absorbance (OD) readout; stronger effect = lower value;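 tested at 8 µM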.
A short description of assay [14]: EMT-state selective cytotoxicity in co-culture – imaging, PC-3E GFP, TEM4-18 mCherry, primary screen (AID 1345086;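 active = compounds killing one labelled cell type while sparing the other, by normalised counts and ratio limits, not self-fluorescent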;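 note: cells exposed to compound for 72 h before imaging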;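 for red/green cell ratio (normalised): normalised mesenchymal count divided by normalised epithelial count so high means epithelial killing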). The conditions noted are these: PC-3E GFP / TEM4-18 mCherry co-culture, imaging cell counts, at 1 µM.
Assay [15] has as its target NAD(+) hydrolase SARM1 (Homo sapiens) (UniProt Q6SZW1). Nature of the assay: blocking NAD cleavage by SARM1 SAM-TIR – cell lysate, NAD-Glo luminescence (AID 1508614;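 active = compound whose remaining NAD level is above about 45 nM, limit read from the data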;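 note: higher remaining NAD means stronger inhibition of SARM1 NADase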). The conditions noted are these: SAM-TIR HEK293T lysate NADase, at 1 µM, stronger effect = higher value.
The mark [16] stands for this setting: stronger effect = lower value, cell number ratio, induced over uninduced.
Where [17] appears, read: measured here: relative caspase fold change +Dox/-Dox.
Where [18] appears, read: measured here: total cells with miR-34 induction, stronger effect = lower value.
Setting [19] is: measured here: total cells without miR-34 induction.

Sequence of NAD(+) hydrolase SARM1 (Homo sapiens) (Q6SZW1 whole entry, looked up): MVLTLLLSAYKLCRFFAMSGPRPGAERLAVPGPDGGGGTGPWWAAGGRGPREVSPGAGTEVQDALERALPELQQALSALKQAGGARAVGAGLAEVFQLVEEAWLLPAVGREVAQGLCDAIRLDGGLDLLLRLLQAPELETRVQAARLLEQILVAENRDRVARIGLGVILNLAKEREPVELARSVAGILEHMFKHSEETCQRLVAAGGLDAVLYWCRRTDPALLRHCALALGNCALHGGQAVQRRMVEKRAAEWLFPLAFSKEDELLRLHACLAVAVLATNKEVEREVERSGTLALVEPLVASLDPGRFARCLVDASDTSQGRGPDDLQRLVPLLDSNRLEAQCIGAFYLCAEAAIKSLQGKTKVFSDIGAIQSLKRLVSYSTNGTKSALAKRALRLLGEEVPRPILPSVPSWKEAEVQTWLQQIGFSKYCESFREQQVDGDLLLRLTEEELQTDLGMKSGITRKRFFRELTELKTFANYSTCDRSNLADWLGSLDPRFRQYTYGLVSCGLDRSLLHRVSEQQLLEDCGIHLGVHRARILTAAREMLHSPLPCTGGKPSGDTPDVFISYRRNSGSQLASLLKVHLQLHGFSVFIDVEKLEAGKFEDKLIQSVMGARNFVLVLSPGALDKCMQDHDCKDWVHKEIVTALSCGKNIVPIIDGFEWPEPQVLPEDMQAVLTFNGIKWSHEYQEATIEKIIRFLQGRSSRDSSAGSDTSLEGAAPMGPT

For the molecule `FC(F)(F)c1cccc(C2=CCN(CCc3ccc4ccccc4c3)CC2)c1`, the nuclear beta-catenin stimulation in assay [1] (at 10 µM) was -0.7% (inactive); in assay [1] (stimulation, at 2 µM) it was -1.5%. Further, the insulin secretion stimulation in assay [2] was 0.45% (inactive). For the same molecule, the viability decrease in assay [3] was 40.2% (inactive). In assay [4], the tube area decrease is -6.6% (inactive). In addition, in assay [5], the GLP1 secretion stimulation is 3.7% (inactive). Further, the inhibition of viability in [6] was 42.1% (inactive). Moreover, the viability decrease (inhibition) in assay [7] is 53.5% (active); in [8] it was 17.3% (inactive). In addition, the fold change in assay [9] (setting [16]) was 0.954 (inactive); in assay [9] (setting [17]), 1.47. Also, the results for the cell count in assay [9] (setting [18]) and in [9] (setting [19]) were 8420 and 8830, respectively. Besides, the z-score in assay [10] is -0.615 (inactive).

Consider `CC(C)(C)OC(=O)c1ncn2c1[C@@H]1CCCN1C(=O)c1c(Br)cccc1-2`, for which the nuclear beta-catenin stimulation in [1] (at 10 µM) was 4% (inactive); in assay [1] (stimulation, at 2 µM) it was 2.4%. In assay [2], the insulin secretion stimulation is -0.65% (inactive). Also, the viability decrease in assay [3] is 13.7% (inactive). For the same molecule, the tube area decrease in assay [4] is 2% (inactive). The GLP1 secretion stimulation in assay [5] was -0.4% (inactive). In addition, the inhibition of viability in assay [6] is 26.5% (inactive). Further, the viability decrease (inhibition) in assay [7] was -7.5% (inactive); in assay [8], 7.7% (inactive). The fold change in assay [9] (setting [16]) is 0.898 (inactive); in [9] (setting [17]) it was 1.56. Further, the cell count in [9] (setting [18]) amounted to 6920; in assay [9] (setting [19]) it was 7710. For the same molecule, in [10], the z-score was -0.115 (inactive).

For the molecule `CCCC[N+]1(C)[C@@H]2CC(OC(=O)[C@H](CO)c3ccccc3)C[C@H]1[C@@H]1O[C@@H]12` (some centres not stated), in assay [11], the parasite load remaining was 35.4% (inactive). Moreover, the viability in assay [11] was 61.5%. For the same molecule, the nuclear beta-catenin stimulation in [1] (at 10 µM) was 1.5% (inactive); in assay [1] (stimulation, at 2 µM) it was -0.2%. Moreover, the insulin secretion stimulation in assay [2] was 0.85% (inactive). The viability decrease in [3] is 11.7% (inactive). Moreover, the tube area decrease in assay [4] was -20.3% (inactive). Further, in assay [5], the GLP1 secretion stimulation is 0.9% (inactive). In addition, the inhibition of viability in [6] is 3.4% (inactive). For the same molecule, the viability decrease (inhibition) is -15.4% (inactive) in assay [7] and -1.4% (inactive) in assay [8]. Moreover, the fold change in [9] (stronger effect = lower value) is 0.89 (inactive); in [9] (setting [17]) it was 0.894. The cell count in assay [9] (setting [18]) was found to be 9520; in assay [9] (setting [19]), 10700. In addition, the z-score was -0.818 (inactive) and -0.303 (inactive) in [12] (MELAS cybrid survival, CellTiter-Glo 48 h, stronger effect = higher value); -0.588 and -0.226 in assay [12] (Rieske KO mouse fibroblast survival, CellTiter-Glo 72 h); 0.285 (inactive) in assay [10].

`C=CCN1C[C@H](C)N([C@H](c2ccc(C(=O)N(CC)CC)cc2)c2cccc(OC)c2)C[C@H]1C`: the nuclear beta-catenin stimulation in assay [1] (at 10 µM) was 1.7% (inactive); in assay [1] (stimulation, at 2 µM), -0.7%. Besides, the insulin secretion stimulation in [2] was -1.1% (inactive). Moreover, the viability decrease in [3] is 4.6% (inactive). For the same molecule, the tube area decrease in assay [4] was 3.8% (inactive). Further, the GLP1 secretion stimulation in assay [5] was 5.2% (inactive). In addition, the inhibition of viability in assay [6] was 35% (inactive). Further, the viability decrease (inhibition) in assay [7] was 6% (inactive); in [8] it was 23.5% (inactive). In addition, the remaining activity in [13] was 109% (inactive). Moreover, the fold change in [9] (setting [16]) was 0.944 (inactive); in assay [9] (setting [17]), 1.05. The values for the cell count in assay [9] (setting [18]) and in [9] (setting [19]) were 8480 and 8990, respectively. The z-score in [10] is 0.105 (inactive).

As to `O=c1n(Cl)c(=O)n(Cl)c(=O)n1Cl`, the nuclear beta-catenin stimulation in [1] (at 10 µM) was -0.9% (inactive); in assay [1] (stimulation, at 2 µM), -0.3%. For the same molecule, in [2], the insulin secretion stimulation was 1.5% (inactive). Moreover, the viability decrease in assay [3] was -15.4% (inactive). Moreover, in assay [4], the tube area decrease was 16.7% (inactive). Also, in [5], the GLP1 secretion stimulation was 0.8% (inactive). Besides, in assay [6], the inhibition of viability is 13.9% (inactive). Further, the viability decrease (inhibition) in [7] is 11.6% (inactive); in assay [8], -0.1% (inactive). In addition, the red/green cell ratio (normalised) in assay [14] (actives lie on both sides) was 0.94 (inactive). For the same molecule, the normalised cell number in assay [14] (measured here: epithelial PC-3E GFP cell survival) is 1.07; in assay [14] (measured here: mesenchymal TEM4-18 mCherry cell survival) it was 1. Besides, the fold change in assay [9] (stronger effect = lower value) was 0.97 (inactive); in assay [9] (setting [17]), 1.18. Besides, the cell count in [9] (setting [18]) was 8670; in assay [9] (setting [19]), 8940. For the same molecule, the remaining NAD in assay [15] was 10 nM (inactive).

In the case of `O=C(NC(=O)c1c(F)cccc1F)Nc1cc(Cl)c(OC(F)(F)C(F)C(F)(F)F)cc1Cl` (configuration not stated), the nuclear beta-catenin stimulation in assay [1] (at 10 µM) is 2.8% (inactive); in assay [1] (stimulation, at 2 µM) it was 1.2%. Further, the insulin secretion stimulation in assay [2] was 3.3% (inactive). The viability decrease in assay [3] was 3.9% (inactive). Besides, in assay [4], the tube area decrease is 19.4% (inactive). The GLP1 secretion stimulation in assay [5] is 2.3% (inactive). In [6], the inhibition of viability was 35% (inactive). Also, the viability decrease (inhibition) in assay [7] is 19.8% (inactive); in [8], 16.2% (inactive). The fold change in [9] (stronger effect = lower value) was 1.06 (inactive); in [9] (setting [17]) it was 0.7. Further, the results for the cell count in assay [9] (setting [18]) and in assay [9] (setting [19]) were 7240 and 6820, respectively. Also, the remaining NAD in assay [15] is 10 nM (inactive).

The viability is a read-out of living cells in per cent, often relative to untreated cells. Broadly, the remaining activity is the signal under treatment as a percentage of the control signal.

Values taken from PubChem BioAssay.
